In PubChem BioAssay AID1851 (National Center for Advancing Translational Sciences (NCATS), 2009):
Where “and” joins values, the source holds several entries; their conditions need not be identical. Identical values can stand only once. The whole screen tested about 16,000 compounds, of which about 2,600 (16%) were called active. Another 20% or so got no clear call; they are omitted. The call rests on the fitted dose curve; in most records, active means well fitted curve in the direction sought with a large enough effect; inconclusive means small, poorly fitted or top-dose-only effect, or effect the other way; inactive means no such curve, though single readings can be large or run the other way. The list comes from a sample in which actives are over-represented; it also holds similar structures and randomly drawn compounds.

Target: Cytochrome P450 2D6 (Homo sapiens) (UniProt P10635)
Assay: Cytochrome panel assay with activity outcomes
Details: recombinant CYP, pro-luciferin dealkylation, luminescence, p450-cyp2d6; series mostly up to 57.1 µM
On the % scale 0 is the no-effect control and ±100 the full control effect.

Sequence of Cytochrome P450 2D6 (Homo sapiens) (P10635 whole entry, looked up): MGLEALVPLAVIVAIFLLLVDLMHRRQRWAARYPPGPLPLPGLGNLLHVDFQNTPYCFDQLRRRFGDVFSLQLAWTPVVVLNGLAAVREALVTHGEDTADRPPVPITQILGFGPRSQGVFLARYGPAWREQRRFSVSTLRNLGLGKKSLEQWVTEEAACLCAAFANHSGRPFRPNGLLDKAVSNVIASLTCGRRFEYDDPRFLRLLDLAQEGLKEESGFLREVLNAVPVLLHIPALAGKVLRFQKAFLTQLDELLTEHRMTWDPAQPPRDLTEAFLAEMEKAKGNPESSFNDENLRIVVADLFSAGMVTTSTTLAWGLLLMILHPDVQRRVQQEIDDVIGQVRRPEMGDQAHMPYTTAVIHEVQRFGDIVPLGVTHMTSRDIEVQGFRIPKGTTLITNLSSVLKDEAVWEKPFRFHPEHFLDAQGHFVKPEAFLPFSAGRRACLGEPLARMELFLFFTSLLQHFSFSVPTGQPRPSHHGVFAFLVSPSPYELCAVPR

Structure (SMILES)	AC50	activity, negative = inhibition
O=c1[nH]oc2c1CCNC2	inactive	
CCN1C[C@]2(C)CC[C@H](OC)[C@@]34[C@@H]2[C@H](OC(C)=O)[C@]2(OCO[C@@]25C[C@@H](OC)[C@@H]2C[C@@]3(O)[C@H]5[C@@H]2OC)[C@H]14		-2.5% [at 25.6 µM] (inactive)
NO	inactive	
C[C@]12CCC3c4ccc(OCC(=O)O)cc4CCC3C1CCC2=O (stereo partly drawn)		12.6% [at 11.4 µM] (inactive)
O=C(c1cc(-c2ccccc2)nc2ccccc12)N1CCC2(CC1)OCCO2	inactive	
CN1CCC2(CC1)CCN(C(=O)Oc1ccccc1)CC2	inactive	
CC(C)(c1ccc(OC[C@@H]2CO2)cc1)c1ccc(OC[C@H]2CO2)cc1	inactive	
O=C(O)[C@H]1CCN1	inactive	
O=C(O)[C@H]1C[C@@H]1[C@H](NP(=O)(c1ccccc1)c1ccccc1)c1ccccc1	inactive	
CCN(CC)c1ncnc2c1ncn2[C@@H]1O[C@@H](COP(=O)(O)OP(=O)(O)C(Br)(Br)P(=O)(O)O)[C@H](O)[C@@H]1O	inactive	
COc1ccc2c(c1OC)CN1CCc3cc4c(cc3[C@H]1C2)OCO4	0.0631 µM (active)	
C[N+]1([O-])[C@@H]2CC[C@H]1CC(OC(=O)[C@@H](CO)c1ccccc1)C2 (stereo partly drawn)	inactive	
C[C@]12CC[C@@H]3C(=CCc4cc(O)ccc43)[C@@H]1CCC2=O		-5.94% [at 25.6 µM] (inactive)
COc1ccc(C(=O)NC2CC3CCCC(C2)N3CC(C)C)cc1OC (stereo not drawn)	4.47 µM (active)	
CS(=N)(=O)CC[C@H](N)P(=O)(O)O (stereo partly drawn)		-6.15% [at 11.4 µM] (inactive)
O=C1NCN(c2ccccc2)C12CCN(CCCOc1ccc(F)cc1)CC2	0.158 µM (active)	
CN(C)CCN(C)CCc1ccc(Cl)c(Cl)c1	inactive	
CN1C(=O)C(C2c3ccccc3C(=O)N2Cc2ccc([N+](=O)[O-])cc2)C(=O)N(C)C1=O (stereo not drawn)	inactive	
C[C@H]1CC[C@@]2(NC1)O[C@@H]1C[C@@H]3[C@@H]4CC=C5C[C@@H](O)CC[C@]5(C)[C@@H]4CC[C@]3(C)[C@H]1[C@@H]2C		7.13% [at 11.4 µM] (inactive)
COc1ccc(OC)c([C@H](O)[C@H](C)N)c1		-12.7% [at 25.6 µM] (inactive)
CCn1cc(C(=O)O)c(=O)c2cc3c(cc21)OCO3	inactive	
CNCCc1cnc[nH]1	inactive	
CC(C)[N+](C)(CCOC(=O)C1c2ccccc2Oc2ccccc21)C(C)C	31.6 µM (active) and 1.26 µM (active)	
